# Reference: PubChem BioAssay (NCI)
# About 83,000 compounds went through this panel and 20% of them were active in at least one assay; those are over-represented in the sample as a whole.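 Results are percent growth after 48 hours of single-concentration exposure. 100 means growth as in untreated cells, lower positive values show inhibition; negative values down to -100 show cell death.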 Values without a mark were called inactive. The source made the active and inactive calls. The calls were made as follows: active = growth percent below 10; inactive = the rest.
# How the values were obtained:
# Test in all cases: NCI-60 one-dose screen, 48 h (100 = growth as untreated, 0 = no growth, -100 = all killed)
# Details in all cases: 10 µM unless noted
# SK-MEL-2 melanoma = system: SK-MEL-2 melanoma
# EKVX NSCLC = system: EKVX NSCLC
# SN12C renal = system: SN12C renal
# UO-31 renal = system: UO-31 renal
# TK-10 renal = system: TK-10 renal
# ACHN renal = system: ACHN renal
# A498 renal = system: A498 renal
# CCRF-CEM leukemia = system: CCRF-CEM leukemia
# MOLT-4 leukemia = system: MOLT-4 leukemia
# SR leukemia = system: SR leukemia
# RPMI-8226 leukemia = system: RPMI-8226 leukemia
# OVCAR-8 ovarian = system: OVCAR-8 ovarian
# OVCAR-5 ovarian = system: OVCAR-5 ovarian
# OVCAR-4 ovarian = system: OVCAR-4 ovarian
# SK-OV-3 ovarian = system: SK-OV-3 ovarian
# IGROV1 ovarian = system: IGROV1 ovarian
# OVCAR-3 ovarian = system: OVCAR-3 ovarian
# HS 578T breast = system: HS 578T breast
# NCI/ADR-RES ovarian = system: NCI/ADR-RES ovarian
# CAKI-1 renal = system: CAKI-1 renal
SMILES,growth (SK-MEL-2 melanoma),growth (EKVX NSCLC),growth (SN12C renal) [%],growth (UO-31 renal),growth (TK-10 renal) [%],growth (ACHN renal),growth (A498 renal) [%],growth (CCRF-CEM leukemia),growth (MOLT-4 leukemia),growth (SR leukemia),growth (RPMI-8226 leukemia),growth (OVCAR-8 ovarian),growth (OVCAR-5 ovarian) [%],growth (OVCAR-4 ovarian),growth (SK-OV-3 ovarian),growth (IGROV1 ovarian),growth (OVCAR-3 ovarian),growth (HS 578T breast) [%],growth (NCI/ADR-RES ovarian),growth (CAKI-1 renal)
O=C(Nc1ccc(Cl)c(Cl)c1)Nc1ccccc1O,77%,80.4%,76.4,55.8%,116,76.5%,106,37.1%,61.1%,87%,18.8%,67.1%,98.7,67.1%,89.2%,72.7%,79.6%,106,63.8%,–
O=[N+]([O-])CC(O)c1ccccc1 (stereo not given),120%,113%,101,96.8%,111,102%,–,104%,98.6%,88.2%,89.7%,97.7%,95.7,93.8%,118%,112%,121%,125,101%,95.9%
O=C(Nc1cccc(C(F)(F)F)c1)Oc1ccc(Cl)c2cccnc12,9.44% (active),-2.85% (active),33.1,-17.3% (active),72.2,-2.14% (active),78.5,-15.3% (active),-1.74% (active),-1.87% (active),-37.9% (active),-11.1% (active),87.7,-0.489% (active),95.8%,5.79% (active),-56.3% (active),17.4,4.64% (active),–
c1ccc(-c2cccc(-c3ccccn3)n2)nc1,16.6%,15.8%,10.5,9.63% (active),32.9,14%,44.2,5.02% (active),3.3% (active),7.98% (active),20.8%,12%,59,33.3%,7.86% (active),19.3%,28.2%,67,1.8% (active),–
O=C1C=CC(=O)N1c1ccccc1,103%,99.6%,84.4,87.4%,105,-37.3% (active),105,–,42.2%,45.2%,–,99.5%,96.4,–,109%,105%,1.28% (active),103,97.7%,–
CCC(C)C(N)C(=O)NC(CC(N)=O)C(=O)NC(CC(C)C)C(=O)NC(CCCCN)C(=O)NC(C)C(=O)NC(CC(C)C)C(=O)NC(C)C(=O)NC(C)C(=O)NC(CC(C)C)C(=O)NC(C)C(=O)NC(CCCCN)C(=O)NC(CCCCN)C(=O)NC(C(=O)NC(CC(C)C)C(N)=O)C(C)CC (stereo not given),115%,91.2%,89.5,97.4%,106,87.3%,–,83.8%,94%,85.8%,74.7%,–,166,95.2%,110%,102%,117%,–,102%,85.3%
NC(=S)N/N=C\c1nccc2c(C(F)(F)F)cccc12,-7.77% (active),1.87% (active),17.2,-35.2% (active),17,6.72% (active),–,-9.85% (active),-40.2% (active),-28.6% (active),-13.9% (active),11.1%,36,–,11.4%,4.12% (active),15.3%,54.3,0.716% (active),-2.51% (active)
COc1ccc2nc3cc([N+](=O)[O-])ccc3c(NNc3ccccc3)c2c1,74.9%,83.1%,92.4,91.4%,60,68.7%,–,90.6%,128%,–,62.1%,81.7%,–,72.8%,71.9%,88.2%,72.6%,–,84.6%,86.1%
CC(C)(C)c1ccc(CCO)cc1,92.3%,89.6%,91.8,78.8%,93.7,107%,118,87.2%,99.1%,–,112%,95.8%,91.4,99.4%,100%,–,116%,135,101%,–
